The results in this text go back to PubChem BioAssay (EPA / NIEHS).

Read-out in assay [1]: Plasminogen activator inhibitor-1 (PAI1), SERPINE1 (gene 5054)
The experiment in a line: BSK_MyoF_PAI1: BioMAP Diversity Plus: MyoF Assay for Plasminogen activator inhibitor-1 (PAI1) Biomarker Activity (AID 2284256).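 Further: PAI-1 read 24 h after compound addition.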 Conditions: primary human lung fibroblasts. In outline: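 MyoF lung fibroblasts, human primary; compound 24 h; PAI-1 ELISA; positive-direction fit vs DMSO baseline; parallel SRB total-protein staining for cytotoxicity.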

Read-out in another assay: CD69, CD69 (gene 969)
The experiment in a line: BSK_IMphg_CD69: BioMAP Diversity Plus: IMphg Assay for CD69 Biomarker Activity (AID 2284257). Conditions: primary human endothelial cells with macrophages. In short, it runs like this: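 Human venular endothelial cells co-cultured with macrophages; CD69 quantified by ELISA 24 h after compound addition. Activity fitted in the positive direction relative to DMSO baseline; cytotoxicity tracked in parallel cultures via SRB total-protein staining.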

Read-out in assay [2]: Eotaxin 3, CCL26 (gene 10344)
As to the kind of experiment: BSK_BF4T_Eotaxin3: BioMAP Diversity Plus: BF4T Assay for Eotaxin 3 Biomarker Activity (AID 2284258). Conditions: primary human bronchial epithelial cells with fibroblasts. In outline: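 Co-culture of human bronchial epithelial cells and dermal fibroblasts, exposed to chemicals for 24 h versus DMSO. Eotaxin-3 quantified by ELISA; cytotoxicity checked in parallel cultures by sulforhodamine B total-protein staining.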

Read-out in assay [3]: Monocyte Chemoattractant Protein-1 (MCP1), CCL2 (gene 6347)
The experiment in a line: BSK_BF4T_MCP1: BioMAP Diversity Plus: BF4T Assay for Monocyte Chemoattractant Protein-1 (MCP1) Biomarker Activity (AID 2284259). Conditions: primary human bronchial epithelial cells with fibroblasts. In outline:
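Co-culture of bronchial epithelial cells and dermal fibroblasts dosed with chemical; MCP-1 measured by ELISA 24 h later. Activity fitted in positive direction versus DMSO; cytotoxicity checked by SRB staining in parallel cultures.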

Read-out in assay [4]: Intercellular Adhesion Molecule 1 (ICAM1), ICAM1 (gene 3383)
The experiment in a line: BSK_BF4T_ICAM1: BioMAP Diversity Plus: BF4T Assay for Intercellular Adhesion Molecule 1 (ICAM1) Biomarker Activity (AID 2284260). Conditions: primary human bronchial epithelial cells with fibroblasts. In outline: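 Co-culture of human bronchial epithelial cells and dermal fibroblasts exposed 24 h to chemical; cell-surface ICAM-1 quantified by ELISA. Parallel SRB total-protein staining assessed cytotoxicity; activity fitted relative to DMSO.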

Read-out in assay [5]: Interleukin-8 (IL8), CXCL8 (gene 3576)
The experiment in a line: BSK_MyoF_IL8: BioMAP Diversity Plus: MyoF Assay for Interleukin-8 (IL8) Biomarker Activity (AID 2284261). To be noted: primary human lung fibroblasts. In short, it runs like this: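 Lung fibroblasts (human primary) → chemical exposure → 24 h → IL-8 measured by ELISA. Signal increase scored versus DMSO control.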

Read-out in the next assay: CD90, THY1 (gene 7070)
As to the kind of experiment: BSK_BF4T_CD90: BioMAP Diversity Plus: BF4T Assay for CD90 Biomarker Activity (AID 2284262). Conditions: primary human bronchial epithelial cells with fibroblasts. In outline: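 Co-culture of human bronchial epithelial cells and dermal fibroblasts, 24 h compound exposure. Cell-surface CD90 measured by ELISA relative to DMSO; parallel SRB total-protein staining for cytotoxicity.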

Read-out in assay [6]: Interleukin-8 (IL8), CXCL8 (gene 3576)
The experiment in a line: BSK_BF4T_IL8: BioMAP Diversity Plus: BF4T Assay for Interleukin-8 (IL8) Biomarker Activity (AID 2284263). Conditions: primary human bronchial epithelial cells with fibroblasts. In short, it runs like this: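 Human bronchial epithelial cells with dermal fibroblasts co-culture; IL-8 measured by ELISA 24 hours after dosing, fitted vs DMSO. Cytotoxicity tracked in parallel cultures by SRB total-protein staining.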

Read-out in assay [7]: Interleukin-1 alpha (IL1a), IL1A (gene 3552)
The experiment in a line: BSK_BF4T_IL1a: BioMAP Diversity Plus: BF4T Assay for Interleukin-1 alpha (IL1a) Biomarker Activity (AID 2284264). To be noted: primary human bronchial epithelial cells with fibroblasts. In short, it runs like this:
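Human bronchial epithelial cells co-cultured with dermal fibroblasts, dosed and read at 24 h. Secreted/surface IL-1α quantified by ELISA; gain-of-signal fitted relative to DMSO baseline. Parallel SRB total-protein staining tracked cytotoxicity.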

Read-out in a further assay: Decorin, DCN (gene 1634)
As to the kind of experiment: BSK_MyoF_Decorin: BioMAP Diversity Plus: MyoF Assay for Decorin Biomarker Activity (AID 2284265). Conditions: primary human lung fibroblasts. In short, it runs like this: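 ELISA readout of decorin, 24 h post-dosing; primary human lung fibroblast (MyoF) culture; gain-of-signal fit vs DMSO baseline.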

Read-out in another assay: KRT18 (gene 3875)
As to the kind of experiment: BSK_BF4T_Keratin818: BioMAP Diversity Plus: BF4T Assay for Keratin 818 Biomarker Activity (AID 2284266). Conditions: primary human bronchial epithelial cells with fibroblasts. In short, it runs like this:
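Co-culture of human bronchial epithelial cells and dermal fibroblasts, chemical exposure 24 h. Keratin 8/18 measured by ELISA; positive-direction fit vs DMSO. SRB total protein run in parallel cultures for cytotoxicity.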

Assay [8] in a line: BSK_MyoF_SRB: Viability Assessment in the BioMAP Diversity Plus: MyoF Assay (AID 2284267).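 Further: total protein by SRB absorbance in parallel cultures as cytotoxicity measure.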 To be noted: primary human lung fibroblasts. In outline: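 Cytotoxicity in primary human lung fibroblasts is gauged by SRB total-protein staining 24 h after dosing, with DMSO as the negative control.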
Read-out in assay [9]: Matrix Metallopeptidase 1 (MMP1), MMP1 (gene 4312)
The experiment in a line: BSK_MyoF_MMP1: BioMAP Diversity Plus: MyoF Assay for Matrix Metallopeptidase 1 (MMP1) Biomarker Activity (AID 2284268). To be noted: primary human lung fibroblasts. In outline: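 Cells: human lung fibroblasts. Exposure: 24 h chemical dosing. Detection: ELISA for MMP1. Analysis: upward fitting against DMSO negative control.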

Read-out in assay [10]: TIMP metallopeptidase inhibitor 1 (TIMP1), TIMP1 (gene 7076)
As to the kind of experiment: BSK_MyoF_TIMP1: BioMAP Diversity Plus: MyoF Assay for TIMP metallopeptidase inhibitor 1 (TIMP1) Biomarker Activity (AID 2284269). To be noted: primary human lung fibroblasts. In short, it runs like this: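 ELISA read-out of TIMP-1 from primary human lung fibroblast cultures 24 h after compound dosing; gain of signal relative to DMSO vehicle baseline defines activity.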

Read-out in assay [11]: Matrix Metallopeptidase 1 (MMP1), MMP1 (gene 4312)
As to the kind of experiment: BSK_BF4T_MMP1: BioMAP Diversity Plus: BF4T Assay for Matrix Metallopeptidase 1 (MMP1) Biomarker Activity (AID 2284270). Conditions: primary human bronchial epithelial cells with fibroblasts. In outline: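 Co-culture of human bronchial epithelial cells and dermal fibroblasts; MMP-1 levels measured by ELISA 24 hours after chemical dosing, relative to DMSO. Cytotoxicity checked in parallel cultures by SRB total-protein staining.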

Read-out in assay [12]: Matrix Metallopeptidase 3 (MMP3), MMP3 (gene 4314)
The experiment in a line: BSK_BF4T_MMP3: BioMAP Diversity Plus: BF4T Assay for Matrix Metallopeptidase 3 (MMP3) Biomarker Activity (AID 2284271). To be noted: primary human bronchial epithelial cells with fibroblasts. In outline:
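Co-culture of human bronchial epithelial cells and dermal fibroblasts dosed 24 h; MMP-3 measured by ELISA, positive-direction fit versus DMSO. Cytotoxicity tracked by SRB total-protein staining (560 nm) in parallel cultures.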

Read-out in assay [13]: Tissue plasminogen activator (tPA), PLAT (gene 5327)
The experiment in a line: BSK_BF4T_tPA: BioMAP Diversity Plus: BF4T Assay for Tissue plasminogen activator (tPA) Biomarker Activity (AID 2284272). To be noted: primary human bronchial epithelial cells with fibroblasts. In short, it runs like this:
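tPA level quantified by ELISA at 24 h post-treatment in bronchial epithelial/dermal fibroblast co-cultures, gain of signal scored against DMSO baseline. Parallel cultures stained with 0.1% SRB (560 nm) to flag overt cytotoxicity.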

Read-out in assay [14]: Plasminogen Activator Inhibitor-1 (PAI1), SERPINE1 (gene 5054)
The experiment in a line: BSK_BF4T_PAI1: BioMAP Diversity Plus: BF4T Assay for Plasminogen Activator Inhibitor-1 (PAI1) Biomarker Activity (AID 2284273). To be noted: primary human bronchial epithelial cells with fibroblasts. In outline:
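Co-culture of human bronchial epithelial cells and dermal fibroblasts exposed to compound for 24 h. PAI-1 measured by ELISA; activity fitted in positive direction versus DMSO. Parallel SRB staining assessed overt cytotoxicity.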

The nature of assay [15]: BSK_BF4T_SRB: Viability Assessment in the BioMAP Diversity Plus: BF4T Assay (AID 2284274). To be noted: primary human bronchial epithelial cells with fibroblasts. In outline:
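Co-culture of human bronchial epithelial cells and dermal fibroblasts (BioMAP BF4T) exposed 24 h. Total protein by sulforhodamine B staining (0.1% SRB after 10% TCA fixation, 560 nm) in parallel cultures; fitted vs DMSO.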

Read-out in assay [16]: urokinase Plasminogen Activator (uPA), PLAU (gene 5328)
As to the kind of experiment: BSK_BF4T_uPA: BioMAP Diversity Plus: BF4T Assay for urokinase Plasminogen Activator (uPA) Biomarker Activity (AID 2284275). To be noted: primary human bronchial epithelial cells with fibroblasts. In short, it runs like this:
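Co-culture of human bronchial epithelial cells and dermal fibroblasts; uPA quantified by ELISA 24 hours after dosing, fitted relative to DMSO. Parallel SRB total-protein staining assessed overt cytotoxicity.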

The structures appear in SMILES notation. Some structures have more than one record in an assay (separate samples or runs), and their calls can disagree. Active and inactive are the calls of the source. How the source made its calls: active means hit-call score of the fitted dose curve at least 0.9, where 1 is the maximum; inactive means score below 0.9.

In the case of `Cn1cnc([N+](=O)[O-])c1Sc1ncnc2nc[nH]c12`, the outcome in assay [1] is “inactive”; with CD69, CD69 (gene 969) it was “inactive”; in assay [2], “inactive”; in [3], “inactive”; in assay [4] it was “inactive”; in assay [5], “inactive”. For the same compound, the outcome was “inactive” with CD90, THY1 (gene 7070); “inactive” in [6]; “inactive” in assay [7]; “inactive” in the assay with Decorin, DCN (gene 1634); “inactive” with KRT18 (gene 3875); “inactive” in assay [8]. Besides, the result in [9], in assay [10], in assay [11], in [12], in assay [13] and in assay [14] was inactive. Besides, the outcome in [15] and in assay [16] was inactive. In assay [13], the AC50 is 7.93 µM (active).

What is called AC50 is the concentration giving half of the maximal activity seen.
